# Sampled rows, rich in hits. Any-hit rate of the full collection: about 21%.
# IL1B secr inh: qHTS for Inhibitors of Inflammasome Signaling: IL-1-beta AlphaLISA Primary Screen | THP-1 LPS/ATP IL-1B secretion, AlphaLISA, 16 h; active compounds read low | activity change, % at 57.5 µM | 4.7% of 360,000 active; in the data active = activity change below about -50%; inconclusive = mostly about -30% to -49%; note: % is set by controls: 0 for no effect and ±100 for the full control effect
#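 Secreted IL-1B measured by AlphaLISA bead assay after 16 h compound exposure of THP-1 cells; compounds (final up to 57.5 uM) added 1 h before LPS (250 ng/mL) and ATP (1.25 mM) stimulation; lower signal means less secretion.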
# DRD3 agonist: qHTS of D3 Dopamine Receptor Agonist: qHTS; D(3) dopamine receptor (Homo sapiens), P35462; D3R DiscoveRx beta-arrestin cells, luminescence, 90 min; max activation, %; 0.58% of 410,000 active; in the data active = max activation above about 30%; note: 0% is about no effect
# Target sequence (P35462 whole entry, looked up): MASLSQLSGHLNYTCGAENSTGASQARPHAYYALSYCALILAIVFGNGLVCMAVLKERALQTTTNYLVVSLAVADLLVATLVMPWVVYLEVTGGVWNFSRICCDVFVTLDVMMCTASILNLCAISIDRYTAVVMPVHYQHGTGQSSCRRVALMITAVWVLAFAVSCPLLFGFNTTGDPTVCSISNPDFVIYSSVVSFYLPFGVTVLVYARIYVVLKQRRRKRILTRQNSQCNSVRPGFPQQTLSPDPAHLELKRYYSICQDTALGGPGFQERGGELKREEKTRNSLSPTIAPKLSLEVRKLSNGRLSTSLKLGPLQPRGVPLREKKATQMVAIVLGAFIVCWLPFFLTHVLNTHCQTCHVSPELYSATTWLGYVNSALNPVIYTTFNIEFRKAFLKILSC
#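 Cells at 1500/well, incubated overnight, then treated with pinned compounds (dopamine as control) for 90 min at 37 degrees C. DiscoveRx reagent added for 30 - 60 minutes at room temperature; luminescence read.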
# D3 antag: qHTS of D3 Dopamine Receptor Antagonist: qHTS; 2.5% of 360,000 active; D(3) dopamine receptor (Homo sapiens), P35462; D3R cells, DiscoveRx beta-arrestin luminescence, antagonist mode; active compounds read low; max response, negative = inhibition, %; in the data active = max response below about -50%; inconclusive = no clear call, values can overlap the other calls; note: % is set by controls: 0 for no effect and ±100 for the full control effect
#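 Cells plated overnight at 1500 cells/well, then exposed to library compounds with dopamine controls for 90 minutes at 37 degrees C. DiscoveRx reagent added for 30–60 minutes at room temperature; luminescence read, quantitative HTS format.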
# DT40 TDP1 no CPT: qHTS for Inhibitors of human tyrosyl-DNA phosphodiesterase 1 (TDP1): qHTS in cells in absence of CPT | Potency, µM (doses to about 46.2 µM), for the others: at the highest dose activity change, negative = growth inhibition, usual class: inhibitors | 15% of 420,000 active | DT40 Tdp1-/- hTDP1 cells, no CPT, ATP luminescence, 48 h; note: potency is the fitted concentration of half-maximal effect; % is set by controls: 0 for no effect and ±100 for the full control effect; nearly all actives have a fitted effect of over 55% in size
#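 Growth kinetics read by CellTiter-Glo luminescence after ≥48 hr at 37 °C. Cells: DT40 Tdp1-/- stably carrying human TDP1, 400 per well, compound exposure in the absence of CPT (DMSO vehicle).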
# ClpP mod: qHTS Assay for Activators of ClpP | purified B. subtilis ClpP, FRET peptide cleavage, 20 min | Potency, µM (highest dose often 57.5 µM), without a hit: at the top dose activity change, negative = active | AID 651965, 2013 | ATP-dependent Clp protease proteolytic subunit (Bacillus subtilis (strain 168)), P80244 | 1.9% of 340,000 active; active = well fitted falling curve with a large enough effect; inconclusive = small, poorly fitted or top-dose-only effect; inactive = no such curve, though single readings can be large or run the other way; note: potency is the fitted concentration of half-maximal effect; the source files actives as falling curves though it sought activators and does not explain the sign; nearly all actives have a fitted effect of over 65% in size
#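 ClpP 10 microg/mL final, pH 8 Tris/KCl buffer with BSA, glycerol, Tween-20; compound pinned in; FRET-FV substrate; RT 20 min; Ex320/Em430; ΔFRET vs ADEP 5.8 microM, DMSO, no enzyme.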
# TDP1 cell CPT: qHTS for Inhibitors of human tyrosyl-DNA phosphodiesterase 1 (TDP1): qHTS in cells in presence of CPT | Potency, µM (series often up to 46.2 µM), for the others: at the top dose activity change, negative = growth inhibition, hits mostly inhibitors | chicken DT40 Tdp1-/-;hTDP1 cells + 20 nM CPT, ATP luminescence, 48 h | 12% of 420,000 active; note: potency is the fitted concentration of half-maximal effect; % is set by controls: 0 for no effect and ±100 for the full control effect; nearly all actives have a fitted effect of over 55% in size
#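 Cell growth measured by CellTiter-Glo luminescence after a minimum 48 h, 37 C compound exposure with 20 nM CPT in Tdp1-knockout DT40 cells stably expressing hTDP1, seeded 400/well; qHTS titration format.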
# Starred values were filed as active, the others as inactive; u = inconclusive; x = no result given; [ ] = dose if it differs, or a comment. Unless noted, calls come from the whole dose curve; as a rule, active = well fitted inhibition curve with a large enough effect; inconclusive = small, poorly fitted or top-dose-only effect; inactive = flat fitted curve, though single readings scatter.
SMILES,IL1B secr inh,DRD3 agonist,D3 antag,DT40 TDP1 no CPT,ClpP mod,TDP1 cell CPT
COC(=O)c1c(C)oc2ccc(N(C(=O)c3ccncc3)S(=O)(=O)c3ccc(C)cc3C)cc12,u,-8,-18,4.1µM*,-1%,2.6µM*
O=C(NC(=S)NCCN1CCOCC1)c1ccccc1Br,0,-2,-2,-14%,25µM*,-3%
CCCc1cc2c(=O)c(-c3nc4ccccc4s3)c(COCC(=O)O)oc2cc1O,53,9,12,0%,x,-2%
Nc1nnc(SCC(=O)NNC(=O)c2ccc(F)cc2)s1,-7,1,-12,-2%,-1%,6%
COC(=O)c1cc(NC(=O)CCc2c(C)nc3cc(-c4ccccc4)nn3c2C)cc(C(=O)OC)c1,x,-8,x,1%,-5%,7%
CCOc1ccc(-c2[nH]ncc2-c2ccc(OC)c(OC)c2)c(O)c1,-12,11,11,3.7µM*,u,3.7µM*
CC(C)(C)c1ccc(S(=O)(=O)Nc2cccc(C3OCCCO3)c2)cc1,0,8,2,15µM*,5%,15µM*
O=C(N[C@@H]1C/C=C\C[C@@H](CC(=O)N(CCO)Cc2ccccc2)C(=O)N[C@@H](c2ccccc2)COC1=O)OCC1c2ccccc2-c2ccccc21,9,-1,-4,6.5µM*,-1%,7.3µM*
CC(=O)C1=NN(c2ccccc2)C(c2ccc3c(c2)OCO3)N1c1ccccc1 (configuration not stated),28,1,-9,u,-1%,u
CC(=O)C1=C(O)C(=O)N(c2ccc(Br)cn2)C1c1ccc(F)cc1 (configuration not stated),-6,-12,-10,-24%,x,15%
COc1cccc(C2C=C(c3ccc(C)c(C)c3)Nc3nnnn32)c1OC (configuration not stated),x,-5,x,3.7µM*,-6%,5.2µM*
Cc1ccc(C(=O)N2CCN(c3ncccn3)CC2)c(C)c1,21,-2,1,-3%,x,2%
CCOC(=O)c1ccc(N2CCN(c3cccc(OC)c3)CC2)c(NC(=O)Nc2ccc(OCC)cc2)c1,x,-13,x,-23%,0%,u
Cc1ccc(N2CC(NC(=O)c3ccc(S(=O)(=O)N4CCOCC4)cc3)CC2=O)cc1 (configuration not stated),x,2,x,u,3%,-22%
COc1ccc2[nH]c(=O)c(CN(C(C)=O)c3ccc(C)c(C)c3)cc2c1,-6,-1,8,u,1%,-25%
CC(C)(C)OC(=O)N1CCC(c2c(C(=O)NCC3CCN(C4CCCC4)C3)cnn2-c2cccc(Cl)c2)CC1 (configuration not stated),-56*,-5,0,u,0%,u
CCOC(=O)c1ccc(N2CCN(c3cc(C)ccc3C)CC2)c(NC(=O)Nc2ccccc2)c1,x,18,x,2.9µM*,4%,5.8µM*
COc1ccc([C@H]2CC(=O)C=C(c3ccc(CNC(=O)OC(C)(C)C)cc3)C2)cc1,-8,49*,89,23µM*,-1%,u
O=C(NC1CCN(Cc2ccccc2)CC1)c1ccc2c(c1)OCCCO2,4,-25,-57*,-20%,1%,-10%
O=C(NNC(=O)C12CC3CC(CC(C3)C1)C2)c1ccccc1[N+](=O)[O-],-4,0,5,-10%,x,-3%
CNS(=O)(=O)c1cnccc1N1CCN(c2cccc(Cl)c2)CC1,-18,-9,-14,u,-1%,-9%
CCN(CC)C(=O)Cn1cc(SCC(=O)Nc2ccccc2C)c2ccccc21,x,0,x,-9%,0%,-7%

# Screening results: PubChem, National Center for Advancing Translational Sciences (NCATS)
